PTAP-TSG101 blk: inhibitors of HIV-1 PTAP binding to human TSG101, validation; Fluorescence polarization, FITC-PTAP peptide/Tsg101, 20 min; Potency, µM (series often up to 115 µM), most hits filed as inhibitors; AID 1347069; 44,000 tested, under 10 active; further: potency means the concentration at half of the fitted maximal effect; 0% is about no effect
Target sequence (Q99816 whole entry, looked up): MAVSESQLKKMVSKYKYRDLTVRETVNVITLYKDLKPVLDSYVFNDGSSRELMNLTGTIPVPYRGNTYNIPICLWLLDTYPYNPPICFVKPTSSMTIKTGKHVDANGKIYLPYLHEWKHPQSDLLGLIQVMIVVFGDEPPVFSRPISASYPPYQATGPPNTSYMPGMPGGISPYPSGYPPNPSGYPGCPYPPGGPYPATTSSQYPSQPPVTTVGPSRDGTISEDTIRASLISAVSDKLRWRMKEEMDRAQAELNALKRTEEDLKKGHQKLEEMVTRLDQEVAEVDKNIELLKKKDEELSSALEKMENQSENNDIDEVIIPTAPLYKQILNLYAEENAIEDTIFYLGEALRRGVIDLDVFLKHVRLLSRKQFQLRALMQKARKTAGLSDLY
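FITC-labeled PTAP peptide (50 nM final) binding to Tsg101 binding domain (10 uM final) read by fluorescence polarization after 20 min at r.t. in HEPES pH 7.5 buffer. Actives by CRC class, <25 µM.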
GALK inh: inhibits human galactokinase; P51570; recombinant GALK, Kinase-Glo ATP luminescence, 1 h; Potency, µM (series often up to 57.5 µM), without a hit: at the highest dose activity, negative = inhibition, usual class: inhibitors; 44,000 tested, under 10 active; AID 1347072;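 further: plate controls were full GALK reaction for no effect and reaction lacking GALK for full effect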
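Compounds were pinned into ATP buffer, then GALK-galactose mix was added (final 5 nM enzyme, 35 uM ATP, 100 uM galactose, pH 8.0). After 1 h at room temperature, Kinase-Glo Plus was added and luminescence read.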
DRV1 agonist: activates human resolvin D1 receptor GPR32. O75388. CHO-K1 GPR32 beta-arrestin PathHunter luminescence, 90 min; zero percent set by DMSO-only wells. activation, % at 76.9 µM. actives 2.5% (n = 48,000);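 active means activation of at least 60% and not above a set upper limit, about 1 call in 100 departs from these limits; inconclusive means activation of 40% to 60%, or above that upper limit; inactive means activation under 40%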; further: 0% is about no effect
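Engineered CHO-K1 line co-expressing GPR32-ProLink and EA-beta-arrestin. Compound treatment lasted 90 min at 37 °C. Luminescence was recorded after 1 h with substrate at ambient temperature, relative to DMSO basal wells.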
B2AR arrestin ag: ADRB2 beta-arrestin recruitment | HTLA Tango cells, beta-arrestin recruitment, luciferase luminescence, 18 h | Potency, µM (top dose mostly 46.1 µM), most hits filed as activators | 44,000 tested, under 10 active;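 further: potency means the concentration at half of the fitted maximal effect; 0% = DMSO and full agonism = EC100 isoproterenol or metaproterenol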
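Luminescence read-out: arrestin recruitment to recombinant beta2-AR releases tTA, inducing luciferase. Cells exposed 18 hr at 37 degrees C to up to 46 microM compound; %Activity from corrected signal, concentration-response curves classified by r2, magnitude and efficacy.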
Starred values were filed as active, the others as inactive; i = inactive; u = inconclusive; x = not tested or not shown; ! = not confirmed by another sample. This is a sample that favours compounds with a hit; in the whole collection about 2.5% have one here. Unless noted, the call rests on the fitted dose curve; in most records, active means well fitted curve in the direction sought with a large enough effect; inconclusive means small, poorly fitted or top-dose-only effect, or another doubt; inactive means no such curve, though single readings can be large; an effect the other way counts as inactive or inconclusive.

SMILES	PTAP-TSG101 blk	GALK inh	DRV1 agonist	B2AR arrestin ag
CCOC(=O)c1ccc(NC(=O)COc2cccc3c(=O)n(C)ccc23)cc1	i	0%	69*	i
Cc1ccccc1NS(=O)(=O)c1ccc2[nH]cc(C(=O)NC3CCCCC3)c(=O)c2c1	i	0%	-9	i
CC1=C(c2ccc(Cl)cc2)S(=O)(=O)N=C1N1CCC(C(=O)NCCc2ccco2)CC1	i	2%	19	i
Cc1ccc(CNC(=O)CN2CCN(Cc3ccc(F)cc3)C2=O)cc1	i	-7%	4	i
Cc1cccc(OCC(=O)Nc2ccc3nc(Nc4cccc(Cl)c4)cc(C)c3c2)c1	i	1%	103*	i
COc1ccc(N2CCN(S(=O)(=O)c3ccc(F)c(C(=O)Nc4ccccc4Cl)c3)CC2)cc1	i	2%	91*	i
Cc1ccc(NC(=O)CSc2nc(C)c(Cc3ccccc3)c(=O)[nH]2)cc1	i	0%	63*	i
COc1ccccc1OCc1nc(-c2cccc(C)c2)no1	i	3%	77*	i
Cc1[nH]cnc1-c1ccc(Cl)cc1	x	x	22	x
COc1cccc(CNc2ncnc3onc(C)c23)c1	i	3%	33	i
Cc1ccc(/C=C/c2onc(C)c2S(=O)(=O)N2CCC(C(=O)NCc3ccco3)CC2)cc1	i	1%	88*	i
O=C1OC2(c3ccccc31)c1cc(I)c(O)c(I)c1Oc1c2cc(I)c(O)c1I	x	x	-64	x
O=C(O)C1CCC1	x	x	-28	x
C#C[C@]1(O)CC[C@H]2[C@@H]3CCC4=Cc5oncc5C[C@]4(C)[C@H]3CC[C@@]21C	x	x	33	x
Cc1cc(NS(=O)(=O)c2ccc(NC(=O)COc3cc(C)c(Br)cc3C(C)C)cc2)no1	i	0%	107*	i
NC(=O)c1cc[n+](CC2=C(C(=O)[O-])N3C(=O)[C@@H](NC(=O)Cc4cccs4)[C@H]3SC2)cc1	x	x	2	x
COc1ccc(CCNc2ncnc3onc(C)c23)c(OC)c1	i	-2%	75*	i
N=c1n(CCN2CCCCC2)c2ccccc2n1CC(O)COc1ccccc1 (stereo not given)	i	u	65*	i
Cc1c(C)c2c(c(C)c1OC(=O)CCC(=O)OCCO)CC[C@@](C)(CCC[C@H](C)CCC[C@H](C)CCCC(C)C)O2	x	x	0	x
CN1CCN(CCCN2c3ccccc3Sc3ccc(C(F)(F)F)cc32)CC1	x	x	64*!	x
CCCCCn1c(=O)[nH]c2cc(C(=O)N3CCN(c4cccc(OC)c4)CC3)ccc2c1=O	i	4%	36	i
COc1cccc(CNc2nccn(-c3cc(C)cc(C)c3)c2=O)c1	i	0%	63*	i
CCCCn1c(-c2ccc(C)cc2)c(C)n2c3c(=O)n(C)c(=O)n(C)c3nc12	i	1%	85*	i
Cc1ccc(C2C=C(c3ccc(Cl)cc3)Nc3nc(NC(=O)c4ccco4)nn32)cc1 (stereo not given)	i	3%	108*	i
COc1ccc(-n2ccnc(NCCc3ccc(S(N)(=O)=O)cc3)c2=O)cc1Cl	i	-3%	u	i
SMILES	PTAP-TSG101 blk	GALK inh	DRV1 agonist	B2AR arrestin ag
CCOc1ccc(NC(=O)N2CCN(Cc3cc(=O)n4nc(-c5ccc(OC)cc5)sc4n3)CC2)cc1	i	0%	-3	i
COc1ccccc1C(=O)Nc1nc2n(n1)C(c1ccc(F)cc1)C=C(c1ccc(Cl)cc1)N2 (stereo not given)	i	3%	11	i
CCCCCCCCCCCCOCCOCCOCCOCCOCCOCCOCCOCCOCCO	x	x	99*	x
CCCCC(O)/C=C(C)/C=C/C=C/C(=O)N1CCCC1=O (stereo not given)	x	x	-17	x
Cc1nc2n(c(=O)c1CCN1CCC(c3noc4cc(F)ccc34)CC1)CCC[C@H]2O	x	x	8	x
O=C(CSc1nc(Nc2ccccc2)c2ccccc2n1)c1ccc(Cl)cc1	i	-1%	108*	i
C#C[C@]1(O)CC[C@H]2[C@@H]3CCC4=CC(=O)CC[C@@H]4[C@H]3CC[C@@]21C	x	x	69*	x
O=C1Nc2ccccc2Oc2cc(Oc3cccc(Cl)c3)ccc21	i	2%	91*	i
O=C(Nc1cccc2c(=O)cc(-c3nn[nH]n3)oc12)c1ccc(OCCCCc2ccccc2)cc1	x	x	94*	x
CCOc1c(CC2C(=O)Nc3ccc(Br)cc32)cccc1OC (stereo not given)	i	0%	u	i
CCc1ccccc1NC(=O)c1ccc(Cn2nc(N3CCN(c4ccccc4)CC3)ccc2=O)o1	i	0%	63*	i
COc1ccccc1C1CC(=O)NC(C)=C1C(=O)OC1CCCCCC1 (stereo not given)	i	0%	5	i
CCn1ccc2c(OCC(=O)Nc3ccccc3C(F)(F)F)cccc2c1=O	i	-5%	85*	i
Cc1ccc(OCC(=O)Nc2ccc3nc(SCc4ccccc4)sc3c2)cc1	i	-5%	-3	i
CCc1ccccc1-n1nnc(-c2nsc(NC(=O)c3ccc(C)c(C)c3)n2)c1C	i	-2%	72*	i
COc1ccc(-c2nc3ccc(NS(=O)(=O)c4ccc(Cl)cc4)cc3o2)cc1	i	0%	79*	i
COc1ccc(CCNC(=O)c2ccc3[nH]c(C)c(C)c3c2)cc1OC	i	-2%	113*	i
COc1ccc(OC)c(CCNC(=O)c2ccc3[nH]c(C)c(C)c3c2)c1	i	0%	-7	i
CCOC(=O)CSc1nc2ccc(NC(=O)COc3ccccc3)cc2s1	i	7%	61*	i
Cc1ccc2oc(-c3cc(NC(=O)Cc4ccccc4)ccc3Cl)nc2c1	i	-2%	64*	i
COc1ccc(CNC(=O)Cn2c(=O)oc3cc(S(=O)(=O)N4CCCCCC4)ccc32)cc1	i	2%	61*	i
CCN(CC)CCNC(=O)c1ccc(-c2nc(CN3CCc4ccccc43)c(C)o2)cc1	i	3%	97*	i
COc1ccc(NC(=O)C2=C(C)Nc3ncnn3C2c2cccn2C)cc1 (stereo not given)	i	-2%	-8	i
